The whole screen tested about 1,300 compounds, of which about 980 (75%) were called active. Inconclusive results (about 4%) are left out. The list shows a part of the results.

From PubChem BioAssay AID1347420 (Sanford-Burnham Center for Chemical Genomics, 2020) come the findings set out here.

The target in this assay is Sulfhydryl oxidase 1 (Homo sapiens) (UniProt O00391). Kind of assay: QSOX1 enzyme inhibitors, primary screen, biochemical, HyperBlu H2O2 luminescence, HTS (AID 1347420). Also: values above 100% were filed as inconclusive. As to conditions: recombinant QSOX1, HyperBlu H2O2 luminescence; at 12.5 µM; active compounds read high; active = any value above zero.
Sequence of Sulfhydryl oxidase 1 (Homo sapiens) (O00391 whole entry, looked up): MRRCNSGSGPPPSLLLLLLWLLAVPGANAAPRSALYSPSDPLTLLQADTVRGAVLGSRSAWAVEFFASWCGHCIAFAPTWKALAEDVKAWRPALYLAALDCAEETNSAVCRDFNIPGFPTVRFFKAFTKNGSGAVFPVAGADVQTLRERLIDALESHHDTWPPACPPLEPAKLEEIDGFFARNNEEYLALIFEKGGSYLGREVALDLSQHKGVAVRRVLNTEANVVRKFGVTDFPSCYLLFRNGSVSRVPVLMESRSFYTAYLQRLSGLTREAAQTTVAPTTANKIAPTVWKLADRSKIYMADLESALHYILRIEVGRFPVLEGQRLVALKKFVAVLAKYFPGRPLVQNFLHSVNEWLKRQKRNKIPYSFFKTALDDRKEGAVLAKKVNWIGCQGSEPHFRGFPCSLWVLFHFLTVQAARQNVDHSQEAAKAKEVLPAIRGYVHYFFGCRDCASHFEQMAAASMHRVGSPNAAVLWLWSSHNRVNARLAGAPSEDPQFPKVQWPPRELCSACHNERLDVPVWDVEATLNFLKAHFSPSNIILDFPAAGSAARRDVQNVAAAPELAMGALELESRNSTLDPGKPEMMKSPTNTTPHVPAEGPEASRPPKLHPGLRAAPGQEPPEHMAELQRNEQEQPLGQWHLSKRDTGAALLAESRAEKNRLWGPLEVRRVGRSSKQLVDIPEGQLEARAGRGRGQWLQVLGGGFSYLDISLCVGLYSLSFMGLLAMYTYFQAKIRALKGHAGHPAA
Take `O=C1N=C([O-])CN1/N=C/C1=C[C+]=C(c2ccc([N+](=O)[O-])cc2)O1`: the inhibition is 53% (active).

As for `CNCCCN1c2ccccc2CCc2ccccc21`, the inhibition was 34.2% (active).

As for `CCCc1c(OCCCOc2ccc(OCC(=O)O)cc2)ccc(C(C)=O)c1O`, the inhibition was 17.6% (active).

With `Nn1nnc2ccccc21`, the inhibition was 21.7% (active).

In the case of `NO`, the inhibition is -43.8% (inactive).

`Cn1cnc2c1c(=O)[nH]c(=O)n2C`: the inhibition is 0% (inactive).

As to `Nc1cc(Cl)c(NC2=NCCN2)c(Cl)c1`, the inhibition was 23.9% (active).

With `CCc1c(C(=O)NCCc2ccc(N3CCCCC3)cc2)[nH]c2ccc(Cl)cc12`, the inhibition was 13.2% (active).

Consider `N=c1nc(N2CCCCC2)cc(N)n1O`, for which the inhibition is 1.6% (active).

`OCCN1CCN(CCCN2c3ccccc3C=Cc3ccccc32)CC1`: the inhibition was 47.2% (active).

On to `CCC(=O)c1ccc2c(c1)N(CCCN(C)C)c1ccccc1S2`, for which the inhibition is 96.5% (active).

As to `Cc1cccc(C)c1NC(=O)C(C)N` (centres undefined), the inhibition was 17.2% (active).

As for `NCCCCN=C(N)N`, the inhibition was 15.4% (active).

`Cc1nnc(SCC2=C(C(=O)O)N3C(=O)[C@@H](NC(=O)Cn4cnnn4)[C@H]3SC2)s1`: the inhibition is 10.4% (active).

For `CCN(CC)c1ncnc2c1ncn2[C@@H]1O[C@H](COP(=O)(O)OP(=O)(O)C(Br)(Br)P(=O)(O)O)[C@@H](O)[C@H]1O`, the inhibition was -3% (inactive).

Turning to `CCC1(O)CC2CN(CCc3c([nH]c4ccccc34)[C@@](C(=O)OC)(c3cc4c(cc3OC)N(C=O)C3[C@]45CCN4CC=C[C@@](CC)([C@@H](OC(C)=O)[C@]3(O)C(=O)OC)[C@H]45)C2)C1` (some centres undefined), the inhibition is 2.9% (active).

`CC#C[C@]1(O)CC[C@H]2[C@@H]3CCC4=CC(=O)CCC4=C3[C@@H](c3ccc(N(C)C)cc3)C[C@@]21C`: the inhibition is 89.8% (active).

As to `O=c1n(CCCN2CCN(c3cccc(Cl)c3)CC2)nc2ccccn12`, the inhibition is 45.2% (active).

In the case of `CN(C)C(=O)/N=N/C(=O)N(C)C`, the inhibition is 13.5% (active).

For the compound `CC(C)NCC(O)COc1ccc(CCOCC2CC2)cc1` (centres undefined), the inhibition is 11.4% (active).

Take `CC(C)NCC(O)c1ccc(NS(C)(=O)=O)cc1` (centres undefined): the inhibition is 4.1% (active).

`CCCCC#Cc1nc(NC)c2ncn([C@@H]3O[C@H](CO)C(O)[C@@H]3O)c2n1` (some centres undefined): the inhibition was 20.2% (active).

Turning to `CC(=O)N[C@H](C(=O)O)C(C)(C)SN=O`, the inhibition was 10.5% (active).

For `Clc1ccc(C(c2ccccc2Cl)C(Cl)Cl)cc1` (centres undefined), the inhibition was 69.1% (active).

As for `O=C(O)c1ccccc1Nc1cccc(OCc2ccc3ccccc3n2)c1`, the inhibition was 70.1% (active).

Consider `COc1cc([C@@H]2c3cc4c(cc3[C@@H](O[C@@H]3O[C@@H]5CO[C@@H](C)O[C@H]5[C@H](O)[C@H]3O)[C@H]3COC(=O)[C@H]23)OCO4)cc(OC)c1O`, for which the inhibition is 31.7% (active).

Turning to `O=C(c1ccc(F)cc1)C1CCN(CCn2c(=O)[nH]c3ccccc3c2=O)CC1`, the inhibition was -10.7% (inactive).

For the compound `Nc1nc(N)c2nc(CNc3ccc(C(=O)NC(CCC(=O)O)C(=O)O)cc3)cnc2n1` (centres undefined), the inhibition is 34.3% (active).

For `COc1ccc2c(c1)c(CC(=O)O)c(C)n2C(=O)c1ccccc1`, the inhibition was 9% (active).

For the compound `c1ccc2nc(C3=NCCN3)ccc2c1`, the inhibition was -4.5% (inactive).

On to `O=C(O)/C=C/c1ccc(O)c(O)c1`, for which the inhibition was 74.3% (active).

For the compound `Oc1ccc(C2CNCc3sccc32)cc1O` (centres undefined), the inhibition was 68.4% (active).

`CN1CCCC1CCOC(C)(c1ccccc1)c1ccc(Cl)cc1` (centres undefined): the inhibition was 7.6% (active).

Turning to `NC(CCCP(=O)(O)O)C(=O)O` (centres undefined), the inhibition was 4% (active).

On to `COc1cc(N)c(Cl)cc1C(=O)OCCN1CCCCC1`, for which the inhibition was -7.9% (inactive).

For the compound `CN(C)C(=O)C(CCN1CCC(O)(c2ccc(Cl)cc2)CC1)(c1ccccc1)c1ccccc1`, the inhibition was -0.4% (inactive).

As to `CCOC(=O)c1cnc2c(cnn2CC)c1NN=C(C)C`, the inhibition is 19.1% (active).

For the compound `O=C(O)CN(CCOCCOCCN(CC(=O)O)CC(=O)O)CC(=O)O`, the inhibition was 13.4% (active).

With `Cc1cc(C(C)(C)C)c(O)c(C)c1CC1=NCCN1`, the inhibition is 11.2% (active).

With `COC(=O)[C@@H](N)Cc1ccc(O)c(O)c1`, the inhibition was 48.2% (active).

In the case of `COc1ccc(CCN(C)CCCC(C#N)(c2ccc(OC)c(OC)c2)C(C)C)cc1OC` (centres undefined), the inhibition was 9.1% (active).

Turning to `CN(C)CCC(c1ccccc1)c1ccccn1` (centres undefined), the inhibition is 4.2% (active).

For the compound `COC(=O)C1=C(C)NC(C)=C(C(=O)OC)C1c1ccccc1[N+](=O)[O-]`, the inhibition was 54.9% (active).

As to `COc1cc(CNC(=O)CCCCCCC(C)C)ccc1O`, the inhibition is 15.1% (active).

As to `CC(=O)[C@H]1CC[C+]2C3CC=C4C[C@@H](OS(=O)(=O)[O-])CC[C@]4(C)C3CC[C@@]21C` (some centres undefined), the inhibition was -11.2% (inactive).

In the case of `CC1COc2c(N3CCN(C)CC3)c(F)cc3c(=O)c(C(=O)O)cn1c23` (centres undefined), the inhibition was 5.3% (active).

`NC(=O)c1cnccn1`: the inhibition is 6.1% (active).

`CNc1cc(NS(=O)(=O)c2ccc(N)cc2)nc(NC)n1`: the inhibition was 1.3% (active).

Take `NC(=S)c1ccc[n+]([C@@H]2O[C@@H](COP(=O)([O-])OP(=O)(O)OC[C@H]3O[C@@H](n4cnc5c(N)ncnc54)C(OP(=O)(O)O)[C@H]3O)C(O)C2O)c1` (some centres undefined): the inhibition was 4.8% (active).

Take `C=C1C(=O)O[C@@H]2[C@H]3O[C@]3(C)CCC=C(C)CC[C@@H]12`: the inhibition is -3.6% (inactive).

Turning to `Cc1ccc2c(c1)C(N1CCN(C)CC1)=Nc1cccnc1N2`, the inhibition was 42.7% (active).

On to `Clc1nccc2c1ccc1ccccc12`, for which the inhibition was 5.5% (active).

For the compound `Cc1[nH]c(=O)c(C#N)cc1-c1ccc2nccn2c1`, the inhibition was 1% (active).

On to `Cc1nc2c(OCc3ccccc3)cccn2c1CC#N`, for which the inhibition was 11.8% (active).

Take `CC(C)NNC(=O)c1ccncc1`: the inhibition was 0.1% (active).

On to `NC(=O)C1=C[N+](=C2OC(COP(=O)(O)OP(=O)([O-])OC[C@H]3O[C@@H](n4cnc5c(N)ncnc54)C(OP(=O)(O)O)[C@H]3O)C(O)C2O)C=CC1` (some centres undefined), for which the inhibition was -12.9% (inactive).

For the compound `NC(=O)OCC(COC(N)=O)c1ccccc1`, the inhibition was 6.4% (active).

As for `C=CCN1CCc2cc(O)c(O)cc2C(c2ccccc2)C1` (centres undefined), the inhibition is 76.8% (active).

As for `CCOC(=O)C1=C(C)NC(C)=C(C(=O)OCC)C1c1c(F)c(F)c(F)c(F)c1F`, the inhibition was -4.7% (inactive).

Turning to `CN(C)c1nc(N(C)C)nc(N(C)C)n1`, the inhibition was 31.3% (active).

For the compound `C#CCN1C(C)=C(C(=O)OC)C(c2cccc([N+](=O)[O-])c2)C(C(=O)OCC)=C1C` (centres undefined), the inhibition was 7.8% (active).

As for `OC1(c2ccc(Cl)cc2)CCN(Cc2c[nH]c3ccccc23)CC1`, the inhibition was 14.4% (active).

With `COc1ccccc1OCCNCC(O)COc1cccc2[nH]c3ccccc3c12` (centres undefined), the inhibition was 11% (active).

Regarding `COC(=O)C(C)(N)Cc1ccc(O)cc1` (centres undefined), the inhibition was 2.3% (active).

As to `COc1cc2ncnc(Nc3cccc(Cl)c3)c2cc1OC`, the inhibition is 0.4% (active).

For the compound `CC(C)(C)NCC(O)c1ccc(O)c(CO)c1` (centres undefined), the inhibition is 17.3% (active).

On to `Clc1cccc(Cl)c1NC1=NCCN1`, for which the inhibition is 7.2% (active).

Consider `O=C(O)CC1CCCc2ccccc2C1O` (centres undefined), for which the inhibition is 8.6% (active).

As to `Cc1nc(N=NC2=[C+]C3=C(C=C([N+](=O)[O-])[C+]=C3S(=O)(=O)[O-])C(S(=O)(=O)[O-])=[C+]2)c(COP(=O)([O-])O)c(C=O)c1O`, the inhibition is 53.8% (active).

Take `CNCCCC12CCC(c3ccccc31)c1ccccc12`: the inhibition is 1.9% (active).

As for `CC(C(O)c1ccc(O)cc1)N1CCC(Cc2ccccc2)CC1` (centres undefined), the inhibition was 4% (active).

For the compound `OCC1NCC(O)C(O)C1O` (centres undefined), the inhibition was 14.4% (active).

Regarding `COc1ccccc1N1CCN(CCN(C(=O)C2CCCCC2)c2ccccn2)CC1`, the inhibition is 40.4% (active).

`CCNC(=O)[C@H]1O[C@@H](n2cnc3c(N)nc(NCCc4ccc(CCC(=O)O)cc4)nc32)C(O)[C@H]1O` (some centres undefined): the inhibition is 45.5% (active).

In the case of `C1CCc2nnnn2CC1`, the inhibition is 15.2% (active).

In the case of `CC(=O)Nc1nnc(S(N)(=O)=O)s1`, the inhibition is 14.5% (active).

On to `Oc1cc2c(cc1O)CN(C(=S)NCCc1ccc(Cl)cc1)CCC2`, for which the inhibition is 83.2% (active).

As to `Clc1ccc2c(c1)C(N1CCNCC1)=Nc1ccccc1O2`, the inhibition is 21.3% (active).

Turning to `O=C1OC(=O)C2C3CCC(O3)C12` (centres undefined), the inhibition is 9.8% (active).

Take `O=C1CCC(N2C(=O)c3ccccc3C2=O)C(=O)N1` (centres undefined): the inhibition is 3% (active).

On to `C=CC[C@H](N)C(=O)O`, for which the inhibition was 5.3% (active).

Take `CC(=O)OCC1=C(C(=O)O)N2C(=O)[C@@H](NC(=O)Cc3cccs3)[C@H]2SC1`: the inhibition was 11.8% (active).

On to `C[C@H](NC(CCc1ccccc1)C(=O)O)C(=O)N1CCC[C@H]1C(=O)O` (some centres undefined), for which the inhibition is -5.7% (inactive).

For the compound `O=C1CCC(c2ccc(-n3ccnc3)cc2)=NN1`, the inhibition is 10% (active).

Regarding `CC(C)c1cccc(C(C)C)c1N1C(=O)c2ccc(O)cc2C1=O`, the inhibition was -98.1% (inactive).

In the case of `CC12C(=O)OC(=O)C1(C)C1CCC2O1` (centres undefined), the inhibition is 1.8% (active).

Consider `CN(C)CCCO[C@@H]1[C@H]2OC(C)(C)O[C@H]2O[C@@H]1C(O)CO` (some centres undefined), for which the inhibition is 14.7% (active).

For the compound `N=C(N)c1ccccc1`, the inhibition was -0.4% (inactive).

For `CCC(C)N(C)C(=O)c1cc2ccccc2c(-c2ccccc2Cl)n1` (centres undefined), the inhibition was 14% (active).

Consider `O=C1NC(=O)/C(=C/c2ccc(-c3ccc(F)cc3O)o2)S1`, for which the inhibition was 0% (inactive).

Turning to `N=C(N)c1ccc(N)cc1`, the inhibition was -0.4% (inactive).

`O=C(CCCN1CCC(O)(c2cccc(C(F)(F)F)c2)CC1)c1ccc(F)cc1`: the inhibition was 1.8% (active).

For `C#CCN(C)Cc1ccccc1`, the inhibition was -4.3% (inactive).

On to `CN(C)c1nc(N)c(C(=O)N=C(N)N)nc1Cl`, for which the inhibition is 10.2% (active).

In the case of `c1ccc2c(c1)CCC[C@H]2Nc1nc2ccccc2[nH]1`, the inhibition is 61.9% (active).

Take `CCN(CC)CCCN(c1ccccc1)C1Cc2ccccc2C1`: the inhibition is 94.2% (active).

For the compound `N[C@@H]1CONC1=O`, the inhibition is -0.9% (inactive).

Turning to `O=c1[nH]c2cc(C(F)(F)F)ccc2n1-c1cc(C(F)(F)F)ccc1O`, the inhibition is 11.5% (active).

In the case of `CCOC(=O)[C@H](CCc1ccccc1)N[C@@H](C)C(=O)N1[C@H](C(=O)O)C[C@H]2CCCC[C@@H]21`, the inhibition was 12.1% (active).

As to `OCC1O[C@H](O)C(Cl)C(O)C1O` (some centres undefined), the inhibition is 23.9% (active).

As for `O=C(/C=C/c1ccc(O)c(O)c1)OCCc1ccccc1`, the inhibition is 98.9% (active).

In the case of `Cc1cccc(-c2[nH]c(C(C)(C)C)nc2-c2ccc3nccnc3c2)n1`, the inhibition is -12.5% (inactive).

`CC(=O)C(C)=O`: the inhibition is 5.7% (active).

Take `CC(C)(C)c1ccc(C(=O)CCCN2CCC(OC(c3ccccc3)c3ccccc3)CC2)cc1`: the inhibition was 8.3% (active).

Consider `CCN1CCC[C@H]1CNC(=O)c1cc(S(N)(=O)=O)ccc1OC`, for which the inhibition was 1% (active).

As to `COCCCC/C(=N\OCCN)c1ccc(C(F)(F)F)cc1`, the inhibition is 9.6% (active).

Turning to `O=c1[nH]c(=O)n([C@H]2C[C@H](O)[C@@H](CO)O2)cc1Br`, the inhibition is 6.3% (active).

In the case of `O=c1cc(-c2ccc(O)cc2)oc2cc(O)cc(O)c12`, the inhibition was 88.8% (active).

Take `NC1C=CC=C(C(=O)O)C1` (centres undefined): the inhibition is 21.6% (active).

For the compound `O=C(OCCN1CCOCC1)C1(c2ccccc2)CCCCC1`, the inhibition was 14.9% (active).

In the case of `Cc1oncc1C(=O)Nc1ccc(C(F)(F)F)cc1`, the inhibition is -3.1% (inactive).

With `CC1=C(/C=C/C(C)=C/C=C/C(C)=C/C(=O)O)C(C)(C)CCC1`, the inhibition was 11.4% (active).

As for `O=C(O)c1cc(=O)cc(C(=O)O)[nH]1`, the inhibition was 10.2% (active).

As for `NCC(O)(CS(=O)(=O)O)c1ccc(Cl)cc1` (centres undefined), the inhibition is -0.3% (inactive).

In general, inhibition refers to the drop in the measured response relative to a control, in per cent.
